LmPK inh – LmPK (Leishmania mexicana) enzyme inhibition; Potency, µM (titrated, usually from 57.5 µM), for the others: at the highest dose activity change, negative = inhibition, usual class: inhibitors; purified LmPK, Kinase-Glo ATP luminescence, 1 h; AID 1721; 290,000 compounds, 0.37% hits; further: potency means the concentration at half of the fitted maximal effect; on the % scale 0 is the no-effect control and ±100 the full control effect
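Purified LmPK (0.1 nM) converted ADP (0.1 mM) to ATP with PEP (0.5 mM) in imidazole buffer pH 7.2 with KCl and MgCl2, 1 h at room temperature. ATP was read by Kinase-Glo luminescence; data normalized to uninhibited and no-enzyme controls.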
NS1 inh – influenza NS1 inhibition | 270,000 compounds, 0.4% hits | Potency, µM (titrated, usually from 46.1 µM), inactives show at the top dose activity, positive = more growth; calls by dose curve; further: potency means the concentration at half of the fitted maximal effect; actives are rising curves; nearly all actives have a fitted effect of over 50% in size
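In this qHTS, NS1 from influenza A is expressed in budding yeast, where it slows growth. Cells are switched from glucose to 2% galactose medium (pH 6.0, -URA), treated with compound, and growth recovery is read at OD600.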
Giardia FBPA inh – inhibitors of Giardia lamblia fructose-1,6-bisphosphate aldolase; Potency, µM (highest dose often 59.6 µM), for the others: at the top dose activity, negative = inhibition, usual class: inhibitors; 290,000 compounds, 0.71% hits; purified Giardia FBPA; further: potency means the concentration at half of the fitted maximal effect; on the % scale 0 is the no-effect control and ±100 the full control effect; nearly all actives have a fitted effect of over 55% in size
Target sequence (A8B2U2 whole entry, looked up): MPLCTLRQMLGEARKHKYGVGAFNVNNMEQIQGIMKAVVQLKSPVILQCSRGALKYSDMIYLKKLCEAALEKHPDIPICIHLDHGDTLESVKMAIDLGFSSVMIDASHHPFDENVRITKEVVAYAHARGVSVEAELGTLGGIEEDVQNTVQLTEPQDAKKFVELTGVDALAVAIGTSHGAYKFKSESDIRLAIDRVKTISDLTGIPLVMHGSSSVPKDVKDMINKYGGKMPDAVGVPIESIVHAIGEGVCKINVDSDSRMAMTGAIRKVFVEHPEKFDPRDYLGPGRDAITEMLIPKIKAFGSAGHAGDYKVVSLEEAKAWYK
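40 nM FBPA preincubated 10 min at RT with compound (up to 57.5 uM final), then substrate plus GAPDH/TPI/NAD/arsenate coupling and diaphorase/resazurin added. Fluorescence read after 20 min at RT, 525/598 nm.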
AMA1-RON2 inh – inhibitors of Plasmodium falciparum AMA1-RON2 interaction. AlphaScreen AMA1-biotinylated RON2 peptide binding. 360,000 compounds, 0.2% hits. Potency, µM (highest dose often 58.2 µM), without a hit: at the top dose activity change, negative = inhibition, most hits filed as inhibitors;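 further: potency means the concentration at half of the fitted maximal effect; 0% = vehicle wells and -100% = peptide control; nearly all actives have a fitted effect of over 45% in size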
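AMA1 (3D7) with his tag at 25 nM final met compounds first, then biotinylated RON2 peptide at 25 nM; detection used donor plus acceptor beads, 10 µg/mL apiece, read by AlphaScreen after 30 min at room temperature.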
TbPYK inhibitor – inhibitors of Trypanosoma brucei pyruvate kinase | Q57TT1 | 410,000 compounds, 0.12% hits | Potency, µM (series often up to 76.8 µM), inactives show at the top dose activity, negative = inhibition, actives largely listed as inhibitors | TbPYK enzyme, Kinase-Glo Plus ATP luminescence, 45 min; further: potency means the concentration at half of the fitted maximal effect; on the % scale 0 is the no-effect control and ±100 the full control effect; nearly all actives have a fitted effect of over 50% in size
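Assay buffer: 50 mM TEA pH 7.2, 100 mM KCl, 10 mM MgCl2, 0.05% BSA, 0.01% Tween-20. Pyruvate kinase from T. brucei plus substrate met compound, then ADP (130 uM final). Luminescence was read post 45 min RT.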
NS1 inh valid – validation of influenza NS1 protein function inhibitors; shares compounds with NS1 inh; 1,400 tested, under 10 active; influenza NS1 function cell assay, 15-point titration; activity change, negative = inhibition, % at 32.9 µM; AID 492980; calls by dose curve; further: 0% is about no effect
PR8 titer – influenza NS1 inhibitors: inhibition of influenza A/PR/8/34 replication; shares compounds with NS1 inh; MDCK infected influenza A/PR/8/34, virus titer TCID50; active compounds read low; virus titer (log TCID50), log10 TCID50 at 5 µM; 95 compounds, 30% hits; AID 504647; call rule not given here
* = called active by the depositor; ? = inconclusive; · = no result given; [ ] = remark or other dose. Only some compounds are listed: those with a hit (about 1.2% of all), similar ones and a draw of the others. Unless noted, the call rests on the fitted dose curve; in most records, active means well fitted curve in the direction sought with a large enough effect; inconclusive means small, poorly fitted or top-dose-only effect, or another doubt; inactive means no such curve, though single readings can be large; an effect the other way counts as inactive or inconclusive.

SMILES | LmPK inh | NS1 inh | Giardia FBPA inh | AMA1-RON2 inh | TbPYK inhibitor | NS1 inh valid | others
CCOC(=O)c1sc(NC(=O)c2cc(-c3ccc(C)cc3)nc3ccccc23)c(C#N)c1C | 5% | -30% | 8% | 11% | -22% | ·
COc1ccc(N2C(=O)N3[C@H](c4cccc(C)c4)[C@@H]4C(=O)N(Cc5ccccc5)C(=O)[C@@H]4[C@]3(Cc3ccccc3)C2=O)cc1 | 8% | 14µM* | 0% | -5% | 0% | -11 | PR8 titer=7.5*
Cc1cc2cc(CN(Cc3ccc4c(c3)OCO4)C(=O)c3ccco3)c(=O)[nH]c2cc1C | 3% | ? | -29% | -7% | -2% | 11
COc1ccc(Nc2nc(NCc3ccco3)nc(N/N=C/c3ccc(O)cc3)n2)cc1 | 0% | 11µM* | -2% | -7% | -4% | ?
BrC(c1cccc2ccccc12)c1cccc2ccccc12 | · | 14% | · | · | · | ·
CN1CSC2=C(C#N)C(c3cccc(OCc4ccccc4)c3)CC(=O)N2C1 (stereo unspecified) | 2% | -103% | ? | 59% | ? | ·
Cc1ccc2nc(-c3cccc(S(=O)(=O)N4CCCC4)c3)cn2c1 | 10% | ? | -11% | -8% | 1% | 2
COc1ccc(Nc2cc(C)c3c(O)cccc3n2)cc1 | -14% | -43% | ? | -21% | -20% | ·
COc1cccc(C2=NOC(C(=O)Nc3cccc(C(C)=O)c3)C2)c1 (stereo unspecified) | 0% | 2.8µM* | -1% | 13% | 2% | 0
O=c1c(Cc2ccccc2)c(O)nc2n1CCCS2 | -2% | 0% | -10% | 11% | 11% | ·
CC(C)(C)OC(=O)NCCCCC1=CC2=CC(=O)C(C)(OC(=O)CCc3ccccc3)C(=O)C2=CO1 (stereo unspecified) | · | · | -6% | · | · | ·
COc1ccc(NC(=O)CSc2oc(-c3cccs3)nc2S(=O)(=O)c2ccc(Br)cc2)c(OC)c1 | · | · | · | · | -4% | ·
COc1ccc(-c2cc(C(=O)NCc3ccc(F)cc3)c3c(-c4ccc(F)cc4)[nH]nc3n2)cc1OC | · | · | · | · | -6% | ·
CC1(C)O[C@H]2O[C@@H]([C@H](O)CON3C(=O)c4ccccc4C3=O)[C@H](O)[C@H]2O1 | · | · | -1%[12.9 µM] | · | · | ·
Cc1ccccc1NC(=O)C1CCCN(S(=O)(=O)c2cnc[nH]2)C1 (stereo unspecified) | -3% | 14µM* | 0% | 0% | -5% | 3
Cc1noc(C)c1-c1ccc2ncnc(NCc3ccc(-c4ccccc4)cc3)c2c1 | · | · | -2% | · | · | ·
CCCC[C@]12Cc3c(ccc4ccccc34)C(O1)C1=C(O2)C(=O)c2ccccc2C1=O | -5%[11.5 µM] | ? | 0%[12.9 µM] | · | · | ·
COc1cc(NC(=O)CSc2nc3ccccc3cc2Cc2ccccc2)cc(OC)c1 | -6% | 6% | -12% | -7% | -3% | ·
COc1ccc(-c2nc(-c3ccccc3)oc2NC(C)C)cc1 | · | · | 0% | · | · | ·
CC1CCN(CCCn2c(=S)[nH]c3c(sc4ccc([N+](=O)[O-])cc43)c2=O)CC1 | 5% | · | -20% | -16% | -8% | ·
COC(=O)c1sc2nc(C)cc(C)c2c1N | -5% | 3% | -14% | 32% | -4% | ·
Cc1cc(=O)[nH]c(SCC(=O)Nc2nc(-c3ccccc3)c(-c3ccccc3)o2)n1 | 12% | ? | -1% | 8% | -3% | -14
CC(C)Cn1c(N)c(C(=O)COC(=O)c2ccc3ccccc3n2)c(=O)n(C)c1=O | -8% | 10µM* | 1% | -9% | 2% | -6
CC1(C)Cc2c(C#N)c(N3CCN(C(=O)c4ccccc4)CC3)nc(-c3ccco3)c2CS1 | 2% | 8.9µM* | -29% | -1% | -18% | -35
COc1ccc(-c2csc(NC(=O)c3ccc(S(=O)(=O)N4CCc5ccccc5C4)cc3)n2)c(OC)c1 | 4% | 13µM* | -3% | -7% | 0% | -16
Cn1c(-c2ccccc2)c(C(=O)CC#N)c2ccccc21 | -1% | · | 7% | -12% | -1% | ·
